Test results taken from PubChem BioAssay (EPA / NIEHS).
Calls of active or inactive are those of the source. How the source made its calls: active means hit-call score of the fitted dose curve at least 0.9, where 1 is the maximum; inactive means score below 0.9.

Assays:
Conditions in all cases: mRNA level, 48 h; actives raise or lower the signal
[1] = read-out: ABC Transporter (ABCC3), ABCC3 (gene 8714); assay: LTEA_HepaRG_ABCC3: Life Technologies and Expression Analysis (LTEA) Assay for ABC Transporter (ABCC3) using HepaRG (AID 2283462)
Summary of the method: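 Differentiated human HepaRG cells exposed 48 h in serum-free induction medium, 0.5% DMSO vehicle, 8-point half-log series to 100 uM in duplicate. ABCC3 mRNA by qRT-PCR, normalised to ACTB, GAPDH, POLR2A; bidirectional fit vs DMSO.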

[2] = read-out: ABC Transporter (ABCB11), ABCB11 (gene 8647); assay: LTEA_HepaRG_ABCB11: Life Technologies and Expression Analysis (LTEA) Assay for ABC Transporter (ABCB11) using HepaRG (AID 2283463)
Summary of the method: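 Using HepaRG cultures held in 0.5% DMSO, chemicals were tested at half-log dilutions from 100 uM for 48 h. Induction or suppression of ABCB11 mRNA, normalized to ACTB, GAPDH and POLR2A, was fitted bidirectionally against vehicle.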

[3] = read-out: ABC Transporter (ABCC2), ABCC2 (gene 1244); assay: LTEA_HepaRG_ABCC2: Life Technologies and Expression Analysis (LTEA) Assay for ABC Transporter (ABCC2) using HepaRG (AID 2283464)
Summary of the method: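 Differentiated HepaRG cells in serum-free induction medium exposed 48 h to eight half-log concentrations up to 100 uM, 0.5% DMSO, in duplicate. ABCC2 mRNA measured by qRT-PCR (TaqMan, Fluidigm), normalized to ACTB, GAPDH and POLR2A. Fitted in both directions against DMSO.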

[4] = read-out: Broad substrate specificity ATP-binding cassette transporter ABCG2 (Homo sapiens) (UniProt Q9UNQ0); assay: LTEA_HepaRG_ABCG2: Life Technologies and Expression Analysis (LTEA) Assay for ABC Transporter (ABCG2) using HepaRG (AID 2283465)
Summary of the method: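 Gene expression of ABCG2 in HepaRG liver cells is quantified by qRT-PCR following 48 h exposure across an eight-point series topping at 100 uM. Values come from bidirectional fitting relative to DMSO vehicle.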

[5] = read-out: ATP-citrate lyase (ACLY), ACLY (gene 47); assay: LTEA_HepaRG_ACLY: Life Technologies and Expression Analysis (LTEA) Assay for ATP-citrate lyase (ACLY) using HepaRG (AID 2283466)
Summary of the method: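 ACLY expression changes in human HepaRG liver cells are quantified by qRT-PCR after 48 h exposure to test chemicals (maximum 100 uM, half-log steps). Values are fitted in both directions relative to 0.5% DMSO vehicle.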

[6] = read-out: Peroxisomal acyl-coenzyme A oxidase 1 (ACOX1) gene, ACOX1 (gene 51); assay: LTEA_HepaRG_ACOX1: Life Technologies and Expression Analysis (LTEA) Assay for Peroxisomal acyl-coenzyme A oxidase 1 (ACOX1) gene using HepaRG (AID 2283467)
Summary of the method: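 Human HepaRG hepatic cultures, 48 h treatment with test chemicals up to 100 uM. ACOX1 expression read by qRT-PCR relative to 0.5% DMSO vehicle.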

[7] = read-out: Alkaline Phosphatase, Placental (ALPP) gene, ALPP (gene 250); assay: LTEA_HepaRG_ALPP: Life Technologies and Expression Analysis (LTEA) Assay for Alkaline Phosphatase, Placental (ALPP) gene using HepaRG (AID 2283468)
Summary of the method: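 HepaRG cells plated 48 h, then exposed in duplicate for 48 h in serum-free induction medium to 8-point half-log series from 100 uM in 0.5% DMSO. ALPP mRNA by TaqMan qRT-PCR, normalized to ACTB/GAPDH/POLR2A; bidirectional fit versus DMSO.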

[8] = read-out: Bcl-2 (BAD) gene, BAD (gene 572); assay: LTEA_HepaRG_BAD: Life Technologies and Expression Analysis (LTEA) Assay for Bcl-2 (BAD) gene using HepaRG (AID 2283469)
Summary of the method: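 Activity values reflect up- or down-regulation of BAD mRNA in human HepaRG hepatic cells treated 48 h in serum-free medium, with eight-point half-log dosing capped at 100 uM and 0.5% DMSO vehicle.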

[9] = read-out: Bcl-2 (BAX) gene, BAX (gene 581); assay: LTEA_HepaRG_BAX: Life Technologies and Expression Analysis (LTEA) Assay for Bcl-2 (BAX) gene using HepaRG (AID 2283470)
Summary of the method: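 Cells were thawed, plated for 48 h, moved to serum-free induction medium and dosed for 48 h (highest concentration 100 uM, half-log steps, 0.5% DMSO). Total RNA was then analysed for BAX expression by qRT-PCR.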

BCL2L11 (gene 10018) = assay: LTEA_HepaRG_BCL2L11: Life Technologies and Expression Analysis (LTEA) Assay for Bcl-2 (BCL2L11) gene using HepaRG (AID 2283473)
Summary of the method: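 Differentiated human HepaRG cells were exposed 48 h in serum-free induction medium to eight half-log concentrations up to 100 uM in 0.5% DMSO, in duplicate. BCL2L11 mRNA was quantified by TaqMan qRT-PCR, normalized to ACTB, GAPDH and POLR2A; induction or repression fitted versus DMSO.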

[10] = read-out: Apolipoprotein A-V (APOA5) gene, APOA5 (gene 116519); assay: LTEA_HepaRG_APOA5: Life Technologies and Expression Analysis (LTEA) Assay for Apolipoprotein A-V (APOA5) gene using HepaRG (AID 2283474)
Summary of the method: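 Differentiated HepaRG cells in serum-free induction medium, exposed 48 h in duplicate to eight half-log concentrations topping at 100 uM (0.5% DMSO). APOA5 mRNA by Fluidigm TaqMan qRT-PCR, normalized to ACTB, GAPDH and POLR2A; bidirectional fit versus DMSO.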

[11] = read-out: Apoptosis regulator Bcl-2 (Homo sapiens) (UniProt P10415); assay: LTEA_HepaRG_BCL2: Life Technologies and Expression Analysis (LTEA) Assay for Bcl-2 gene using HepaRG (AID 2283475)
Summary of the method: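 Plated human HepaRG cells are exposed to test chemicals for 48 h across eight concentrations from 100 uM downward in half-log steps (0.5% DMSO). BCL2 expression is then measured by qRT-PCR with housekeeping normalisation and fitted bidirectionally against vehicle.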

[12] = read-out: Bcl-2 (BID) gene, BID (gene 637); assay: LTEA_HepaRG_BID: Life Technologies and Expression Analysis (LTEA) Assay for Bcl-2 (BID) gene using HepaRG (AID 2283476)
Summary of the method: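 Cells are plated, cultured 48 h, switched to serum-free induction medium, then dosed 48 h (100 uM top, half-log steps, 0.5% DMSO). RNA is isolated and BID expression read by qRT-PCR.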

Caspase-3 (Homo sapiens) = Caspase-3 (Homo sapiens) (UniProt P42574); assay: LTEA_HepaRG_CASP3: Life Technologies and Expression Analysis (LTEA) Assay for cysteine-aspartic acid protease (CASP3) using HepaRG (AID 2283477)
Caspase-3 (Homo sapiens), sequence (P42574 whole entry, looked up): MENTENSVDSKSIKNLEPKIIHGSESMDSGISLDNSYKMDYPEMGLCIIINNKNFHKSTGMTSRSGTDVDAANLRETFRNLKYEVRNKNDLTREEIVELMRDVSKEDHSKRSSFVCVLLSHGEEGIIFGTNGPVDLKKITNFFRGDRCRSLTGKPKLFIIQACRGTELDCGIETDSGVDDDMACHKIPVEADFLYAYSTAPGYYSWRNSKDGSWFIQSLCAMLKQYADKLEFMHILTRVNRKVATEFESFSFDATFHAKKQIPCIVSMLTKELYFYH
Summary of the method: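 Differentiated HepaRG cells, plated 48 h, were treated in duplicate in serum-free induction medium for 48 h with eight half-log concentrations up to 100 uM in 0.5% DMSO. CASP3 mRNA measured by qRT-PCR, normalized to ACTB, GAPDH, POLR2A.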

[13] = read-out: Cytochrome P450 (CYP24A1), CYP24A1 (gene 1591); assay: LTEA_HepaRG_CYP24A1: Life Technologies and Expression Analysis (LTEA) Assay for Cytochrome P450 (CYP24A1) using HepaRG (AID 2283478)
Summary of the method: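 HepaRG cells plated 48 h, then exposed in duplicate in serum-free induction medium for 48 h to 8-point half-log series from 100 uM in 0.5% DMSO. CYP24A1 mRNA by Fluidigm qRT-PCR, normalized to ACTB, GAPDH, POLR2A; bidirectional fit versus DMSO.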

[14] = read-out: Cytochrome P450 (CYP1A2), CYP1A2 (gene 1544); assay: LTEA_HepaRG_CYP1A2: Life Technologies and Expression Analysis (LTEA) Assay for Cytochrome P450 (CYP1A2) using HepaRG (AID 2283479)
Summary of the method: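 Differentiated human HepaRG cells in serum-free induction medium exposed 48 hours in duplicate to 8 half-log concentrations from 100 uM, 0.5% DMSO. CYP1A2 mRNA quantified by qRT-PCR, normalized to ACTB, GAPDH and POLR2A; bidirectional fitting versus DMSO.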

[15] = read-out: cysteine-aspartic acid protease (CASP8), CASP8 (gene 841); assay: LTEA_HepaRG_CASP8: Life Technologies and Expression Analysis (LTEA) Assay for cysteine-aspartic acid protease (CASP8) using HepaRG (AID 2283480)
Summary of the method: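 Concentration-response in duplicate up to 100 uM (half-log steps, 0.5% DMSO) on differentiated HepaRG cultures for 48 h. Expression change of CASP8 mRNA is determined by TaqMan qRT-PCR with housekeeping-gene normalization.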

[16] = read-out: Cytochrome P450 (CYP2B6), CYP2B6 (gene 1555); assay: LTEA_HepaRG_CYP2B6: Life Technologies and Expression Analysis (LTEA) Assay for Cytochrome P450 (CYP2B6) using HepaRG (AID 2283481)
Summary of the method: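 Differentiated human HepaRG cells in serum-free induction medium, dosed in duplicate for 48 h over 8 half-log concentrations topping at 100 uM (0.5% DMSO). CYP2B6 mRNA measured by TaqMan qRT-PCR, normalized to ACTB, GAPDH, POLR2A; bidirectional fit versus DMSO.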

[17] = read-out: adenosine kinase (ADK) gene, ADK (gene 132); assay: LTEA_HepaRG_ADK: Life Technologies and Expression Analysis (LTEA) Assay for adenosine kinase (ADK) gene using HepaRG (AID 2283471)
Summary of the method: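 Following 48 h exposure of HepaRG cells in 0.5% DMSO (top concentration 100 uM, duplicate wells), ADK mRNA induction or suppression was measured by qRT-PCR, normalised to ACTB/GAPDH/POLR2A, and fitted bidirectionally relative to vehicle.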

[18] = read-out: Alpha-fetoprotein (AFP) gene, AFP (gene 174); assay: LTEA_HepaRG_AFP: Life Technologies and Expression Analysis (LTEA) Assay for Alpha-fetoprotein (AFP) gene using HepaRG (AID 2283472)
Summary of the method: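 Chemicals were tested on differentiated HepaRG cells for 48 hours at eight concentrations up to 100 uM, with 0.5% DMSO as vehicle. AFP expression was then quantified by qRT-PCR and analyzed for gain or loss relative to DMSO.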

Measured: AC50

Apoptosis regulator Bcl-2 (Homo sapiens), sequence (P10415 whole entry, looked up): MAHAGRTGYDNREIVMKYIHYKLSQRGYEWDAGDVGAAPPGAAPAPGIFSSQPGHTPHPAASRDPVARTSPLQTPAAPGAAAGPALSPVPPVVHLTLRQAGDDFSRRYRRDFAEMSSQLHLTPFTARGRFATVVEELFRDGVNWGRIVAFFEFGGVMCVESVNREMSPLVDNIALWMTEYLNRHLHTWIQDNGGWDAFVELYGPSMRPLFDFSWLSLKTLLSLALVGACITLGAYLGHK
Broad substrate specificity ATP-binding cassette transporter ABCG2 (Homo sapiens), sequence (Q9UNQ0 whole entry, looked up): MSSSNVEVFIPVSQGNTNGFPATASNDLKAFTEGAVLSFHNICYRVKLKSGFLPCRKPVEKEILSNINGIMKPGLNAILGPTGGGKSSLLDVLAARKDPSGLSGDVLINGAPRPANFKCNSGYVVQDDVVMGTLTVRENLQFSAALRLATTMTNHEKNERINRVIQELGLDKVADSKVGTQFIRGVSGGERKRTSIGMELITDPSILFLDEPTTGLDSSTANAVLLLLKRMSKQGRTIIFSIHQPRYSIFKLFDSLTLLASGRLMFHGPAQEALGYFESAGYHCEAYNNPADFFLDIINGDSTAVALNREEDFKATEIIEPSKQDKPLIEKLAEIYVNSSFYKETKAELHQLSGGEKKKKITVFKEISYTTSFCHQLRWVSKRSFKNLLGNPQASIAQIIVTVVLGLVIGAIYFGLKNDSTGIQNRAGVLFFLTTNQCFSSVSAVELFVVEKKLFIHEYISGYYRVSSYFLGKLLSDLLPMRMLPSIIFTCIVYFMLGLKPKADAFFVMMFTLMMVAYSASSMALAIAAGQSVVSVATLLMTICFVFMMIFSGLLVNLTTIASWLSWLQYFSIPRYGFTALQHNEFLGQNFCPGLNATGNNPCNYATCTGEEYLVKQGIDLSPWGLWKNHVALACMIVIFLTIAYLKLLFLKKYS

Cc1cc(F)ccc1-c1cc(N2CC[C@@H](O)[C@H]2CO)ncc1N(C)C(=O)C(C)(C)c1cc(C(F)(F)F)cc(C(F)(F)F)c1
active: [2] 21.8 µM | [3] 70.7 µM | [4] 16.7 µM | [6] 8.09 µM | [7] 16.5 µM | [8] 72.1 µM | [9] 74.8 µM | BCL2L11 (gene 10018) 52.7 µM | [10] 12.9 µM | [11] 19.7 µM | Caspase-3 (Homo sapiens) 76.6 µM | [14] 21.1 µM | [16] 22.3 µM
inactive: [1] | [5] | [12] | [13] | [15]

Cc1oc2c(NC(=O)c3c(Cl)cccc3Cl)cccc2c1C(C)(C)O
active: [1] 16.1 µM | [2] 23.8 µM | [3] 33.8 µM | [5] 29.6 µM | [6] 30 µM | [7] 50 µM | [9] 85.9 µM | [18] 15.8 µM | [10] 50.7 µM | [11] 55.3 µM | [14] 12.7 µM | [16] 32.8 µM
inactive: [4] | [8] | [17] | BCL2L11 (gene 10018) | [12] | Caspase-3 (Homo sapiens) | [13] | [15]

CCCCOC(=O)c1ccc(O)cc1
not listed: [18]
inactive: all other assays above

Cc1ccc(C(C)C)cc1
not listed: [17] | [18]
inactive: all other assays above

CCCOC(=O)c1cc(O)c(O)c(O)c1
active: [3] 6.03 µM | [4] 4.97 µM | [16] 0.674 µM
not listed: [8] | [9] | [18]
inactive: all other assays above

O=C(O)Cn1c(=O)n(Cc2ccc(Br)cc2F)c(=O)c2ccc(Cl)cc21
active: [16] 32.7 µM
not listed: [17] | [18]
inactive: all other assays above

O=C(O)c1ccccc1C(=O)OCc1ccccc1
not listed: [17]
inactive: all other assays above

CCO[Si](CCCNC(N)=O)(OCC)OCC
not listed: [14]
inactive: all other assays above

CCOC(=O)O[C@H](C)OC(=O)c1ccc2c(c1)cc(C(=O)NC1CCN(C(C)C)CC1)n2Cc1cc(-c2ccc(Cl)s2)on1
active: [7] 16.9 µM | [14] 69.7 µM
not listed: [17]
inactive: all other assays above

CCCCCCCCOc1ccc(C(=O)c2ccccc2)c(O)c1
active: [14] 50 µM | [16] 50 µM
not listed: [17] | [18]
inactive: all other assays above

Cc1cn([C@H]2C[C@H](N=[N+]=[N-])[C@@H](CO)O2)c(=O)[nH]c1=O
not listed: [17] | [18]
inactive: all other assays above

CCN(Cc1cccc(S(=O)(=O)O)c1)c1ccc(C(=C2C=CC(=[N+](CC)Cc3cccc(S(=O)(=O)O)c3)C=C2)c2ccccc2S(=O)(=O)[O-])cc1
not listed: [18]
inactive: all other assays above

Cc1cc2c(cc1C(F)(F)F)N(C(=O)Nc1ccc(Oc3cccnc3C)nc1)CC2
inactive: [3] | [5] | [8] | [9] | [11] | Caspase-3 (Homo sapiens) | [13]
active: [1] 11.6 µM | [2] 3.86 µM | [4] 11 µM | [7] 15.8 µM | [17] 82.4 µM | [18] 19.9 µM | BCL2L11 (gene 10018) 81.3 µM | [10] 78 µM | [12] 75 µM | [14] 2.31 µM | [15] 73.6 µM | [16] 12.2 µM
